Assay outcomes deposited in PubChem by National Center for Advancing Translational Sciences (NCATS).
Compounds with a hit are over-represented: about 5.9% of the library has one in this group of screens.
KB-V1 cytotox – qHTS assay for MDR1-selective chemotherapeutics: Primary screen using the drug-selected MDR subline cells KB-V1 | KB-V1 MDR cells viability, CellTiter-Glo, 72 h | Potency, µM (doses to about 46.1 µM), usual class: cytotoxic | 400,000 tested, 3.4% active | AID 1347076, 2019; further: on the % scale 0 is the no-effect control and ±100 the full control effect; nearly all actives have a fitted effect of over 60% in size
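qHTS viability screen in drug-selected KB-V1 MDR cells: 72 h compound treatment at 37 degrees C, ATP luminescence end point.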
ATXN2 expr inh – Primary qHTS for Inhibitors of ATXN expression; HEK-293 ATXN2-luciferase reporter, luminescence, 24 h; Potency, µM (doses to about 57 µM), for the others: at the top dose activity change, negative = inhibition, most hits filed as inhibitors; 360,000 tested, 0.72% active; AID 1745845, 2022; further: on the % scale 0 is the no-effect control and ±100 the full control effect; nearly all actives have a fitted effect of over 55% in size
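qHTS (up to 57 uM final) was run with 24 h compound exposure of reporter cells at 37 °C. Each well was multiplexed: SteadyGlo luminescence measured ATXN2-luciferase expression after a fluorogenic Gly-Phe-AFC viability readout (25 uM final).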
S2 tox – Viability Counterscreen for Primary qHTS for Inhibitors of ATXN expression. S2 cells (HEK-293 line with an ATXN2-luciferase reporter) viability, CellTiter-Fluor protease fluorescence, 24 h. Potency, µM (highest dose often 56.7 µM), most hits filed as cytotoxic. AID 651635, 2014. 400,000 tested, 0.49% active; further: nearly all actives have a fitted effect of over 40% in size
HepG2 tox – qHTS for Inhibitors of TGF-b: Cytotox Counterscreen; HepG2 CAGA-GFP viability, ATP luminescence, 18 h; Potency, µM (top dose mostly 46.1 µM), for inactives: top-dose activity change, negative = cytotoxicity, most hits filed as cytotoxic; 410,000 tested, 0.76% active; AID 588856, 2011
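CellTiter-Glo luminescence gave cytotoxicity after 18 hours at 37 degrees C. The cells were HepG2 CAGA-GFP in 1% FBS DMEM, stimulated with 500 pg/mL TGF-beta after compound addition. %Activity was normalised to no-cell wells (complete cell-killing) and DMSO (no toxicity), and curves were fitted and classified.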
TGFb SMAD3 inh – qHTS for Inhibitors of TGF-b. Potency, µM (highest dose often 46.1 µM), without a hit: top-dose activity, negative = inhibition, hits mostly inhibitors. 410,000 tested, 1.2% active. HepG2 CAGA-GFP TGF-b/SMAD3 reporter, GFP fluorescence, 18 h; TGF-beta stimulated, 500 pg/mL final; further: on the % scale 0 is the no-effect control and ±100 the full control effect; nearly all actives have a fitted effect of over 65% in size
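Read-out: total well GFP (ex488/em500-530) summed from mean per-cell fluorescence. Cells: HEPG2 CAGA-GFP, 1% FBS DMEM, 18 h at 37 degrees C with 500 pg/mL final TGF-beta. Unstimulated wells served as the full-inhibition control; stimulated DMSO wells = 0%.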
KB-3-1 cytotox – qHTS assay for MDR1-selective chemotherapeutics: Primary screen using the parental adenocarcinoma cell KB-3-1. Potency, µM (doses to about 46.1 µM), most hits filed as cytotoxic. KB-3-1 viability, CellTiter-Glo ATP luminescence, 72 h. 400,000 tested, 1.4% active; further: on the % scale 0 is the no-effect control and ±100 the full control effect; nearly all actives have a fitted effect of over 60% in size
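Cells are dispensed, compounds pinned in, plates held at 37 °C for 72 h, then CellTiter-Glo is added and luminescence read after 10 minutes. Cell line: parental KB-3-1 in phenol-red-free DMEM, 10% FBS.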
* hit, by the source's call; ! = not active in a repeat. The call rests on the fitted dose curve; in most records, active means well fitted curve in the direction sought with a large enough effect; inconclusive means small, poorly fitted or top-dose-only effect, or another doubt; inactive means no such curve, though single readings can be large; an effect the other way counts as inactive or inconclusive. Potency means the concentration at half of the fitted maximal effect.

Results for C=C[C@@H]1c2cc(C)ccc2N(S(=O)(=O)c2ccc(C)cc2)[C@H](c2ccc(OC(C)=O)cc2)C1(C#N)C#N ?
KB-V1 cytotox: 7.3µM*; ATXN2 expr inh: 25µM*; S2 tox: inconclusive; HepG2 tox: 6.3µM*!; TGFb SMAD3 inh: inconclusive; KB-3-1 cytotox: 6.5µM*!

What do the screens show for `CCc1nn(CC(=O)NCCc2ccc(SC)cc2)c(=O)c2cc3sccc3n12`?
HepG2 tox: -7%; TGFb SMAD3 inh: -19%

What do the screens show for `Cc1ccc(-n2c3c(c(O)c(-c4ccccc4)c2=O)C(=O)CC(C)(C)C3)cc1`?
KB-V1 cytotox: 12µM*; ATXN2 expr inh: 3%; S2 tox: inconclusive; HepG2 tox: 1%; TGFb SMAD3 inh: -4%; KB-3-1 cytotox: inactive

Results for CCCCC(=O)Nc1cccc(NC(=S)NC(=O)C(C)C)c1 ?
KB-V1 cytotox: 21µM*; ATXN2 expr inh: -9%; S2 tox: inactive; HepG2 tox: 7%; TGFb SMAD3 inh: -5%; KB-3-1 cytotox: inactive

How did COc1ccccc1-c1cc(C(=O)NC(C)C)no1 do in these assays?
KB-V1 cytotox: inactive; ATXN2 expr inh: 68%; S2 tox: inactive; HepG2 tox: -35%; TGFb SMAD3 inh: -27%; KB-3-1 cytotox: inactive

How did COc1cccc(NC(=O)N2CCc3nc(Nc4cc(Cl)cc(Cl)c4)ncc3C2)c1 do in these assays?
KB-V1 cytotox: inactive; ATXN2 expr inh: 0%; S2 tox: inconclusive; HepG2 tox: -13%; TGFb SMAD3 inh: inconclusive; KB-3-1 cytotox: inconclusive

How did COc1ccc2[nH]cc(CCCN3C(=O)c4ccccc4C3=O)c2c1 do in these assays?
KB-V1 cytotox: 23µM*; ATXN2 expr inh: -6%; S2 tox: inactive; HepG2 tox: -28%; TGFb SMAD3 inh: -7%; KB-3-1 cytotox: inactive

Results for COc1ccc(F)cc1-c1cc(C(=O)Nc2ccc(C)c(NS(C)(=O)=O)c2)[nH]n1 ?
KB-V1 cytotox: inactive; ATXN2 expr inh: 25µM*; S2 tox: 3.5µM*; HepG2 tox: -28%; TGFb SMAD3 inh: 37%; KB-3-1 cytotox: inactive

Results for O=C(NC1CC1)[C@@H]1C[C@H](Sc2nc3ccccc3[nH]2)CN1CC1CCCCC1 ?
S2 tox: inactive

What do the screens show for `CNC(=S)N=Nc1c(O)[nH]c2ccc(C(C)C)cc12`?
KB-V1 cytotox: 21µM*; ATXN2 expr inh: -30%; S2 tox: inactive; HepG2 tox: -7%; TGFb SMAD3 inh: -19%; KB-3-1 cytotox: inconclusive

What do the screens show for `COc1ccc(C(=O)c2cc(OC)c(OC)c(OC)c2)cc1OC`?
KB-V1 cytotox: inactive; ATXN2 expr inh: -3%; S2 tox: inconclusive; HepG2 tox: -27%; TGFb SMAD3 inh: -31%; KB-3-1 cytotox: 5.8µM*

How did COc1ccccc1NC(=O)C1CCN(S(=O)(=O)c2cn(C)cn2)CC1 do in these assays?
HepG2 tox: 12%; TGFb SMAD3 inh: 9%

What do the screens show for `O=C(NCC1Cc2cccc(-c3cncnc3)c2O1)C1CC1` (stereo not given)?
S2 tox: inactive

How did CCN(c1ccccc1)c1nc(N)nc(C#N)n1 do in these assays?
KB-V1 cytotox: inactive; HepG2 tox: 19%; TGFb SMAD3 inh: -1%; KB-3-1 cytotox: inactive

How did CCOC(=O)c1c(C)oc2nc(C)nc(Nc3cc(C)ccc3OC)c12 do in these assays?
KB-V1 cytotox: inconclusive; ATXN2 expr inh: 10%; S2 tox: inactive; HepG2 tox: -2%; TGFb SMAD3 inh: 1%; KB-3-1 cytotox: inactive

What do the screens show for `COc1ccc(Cl)cc1NC(=O)c1cc(S(=O)(=O)N2CCc3ccccc32)cn1C`?
HepG2 tox: -21%; TGFb SMAD3 inh: -29%

How did CCOc1ccc(-c2cc(NC(=O)c3cccc(Cl)c3)c(C(=O)OC)s2)cc1 do in these assays?
KB-V1 cytotox: inactive; HepG2 tox: -21%; TGFb SMAD3 inh: -19%; KB-3-1 cytotox: inactive

Results for CCOCCCNC(=O)/C(C#N)=C/c1ccc(-c2ccc(S(=O)(=O)N3CCOCC3)cc2)o1 ?
KB-V1 cytotox: 16µM*; ATXN2 expr inh: -10%; S2 tox: inactive; HepG2 tox: -4%; TGFb SMAD3 inh: -12%; KB-3-1 cytotox: inactive

How did Cc1ccc(-c2nc(-c3cc4cc(Cl)ccc4oc3=O)sc2C)cc1 do in these assays?
KB-V1 cytotox: inactive; HepG2 tox: 4%; TGFb SMAD3 inh: 26%; KB-3-1 cytotox: inconclusive

Results for CC1=C(C(=O)Nc2cccnc2)C(c2ccc(Cl)cc2)n2nc(-c3ccccc3)nc2N1 (stereo not given) ?
KB-V1 cytotox: inactive; ATXN2 expr inh: inconclusive; S2 tox: inconclusive; HepG2 tox: -36%; TGFb SMAD3 inh: inconclusive; KB-3-1 cytotox: inactive

What do the screens show for `CC(=O)O[C@H]1CC[C@@]2(C)C(=CC[C@@H]3[C@@H]2CC[C@]2(C)C(C(C)=O)=CC[C@@H]32)C1`?
ATXN2 expr inh: 3%; S2 tox: inactive

How did CCOCCCNC(=O)/C(C#N)=C/c1cc(Br)c(O)c(Br)c1 do in these assays?
KB-V1 cytotox: 3.7µM*; ATXN2 expr inh: -12%; S2 tox: inactive; HepG2 tox: -28%; TGFb SMAD3 inh: inconclusive; KB-3-1 cytotox: 6.5µM*

What do the screens show for `CCOC(=O)c1cccc(NC(=O)COc2ccc([N+](=O)[O-])cc2)c1`?
KB-V1 cytotox: 23µM*; ATXN2 expr inh: -9%; S2 tox: inactive; HepG2 tox: -8%; TGFb SMAD3 inh: -14%; KB-3-1 cytotox: inactive

How did CCNC(=O)c1cc2c(c(-c3cccc(-c4ccccc4F)c3)n1)[C@H](CCO)N(C(=O)CC)C2 do in these assays?
KB-V1 cytotox: 18µM*; ATXN2 expr inh: inconclusive; S2 tox: inactive; KB-3-1 cytotox: inconclusive

What do the screens show for `CC1CC(C)CN(C(=O)Cn2c(SCC(=O)N3CCc4ccccc4C3)nc3ccccc32)C1` (stereo not given)?
KB-V1 cytotox: inactive; ATXN2 expr inh: -11%; S2 tox: inconclusive; HepG2 tox: 8%; TGFb SMAD3 inh: inconclusive; KB-3-1 cytotox: inactive
